Caspase-7 inhib: qHTS Assay for Allosteric/Competitive Inhibitors of Caspase-7. P55210. recombinant caspase-7, Ac-DEVD-AFC fluorescence rate. Potency, µM (titrated, usually from 57.5 µM), for the others: at the highest dose activity change, negative = inhibition, hits mostly inhibitors. 0.02% of 75,000 active; active = well fitted inhibition curve with a large enough effect in the main read-out, with a control signal flat, not every such curve was filed as active; inconclusive = small, poorly fitted or top-dose-only effect, or a change in a side signal; note: % of control where 0% means no effect
15-hLO inh: qHTS Assay for Inhibitors of 15-hLO (15-human lipoxygenase) | 1.4% of 74,000 active | purified 15hLO-1, xylenol orange hydroperoxide absorbance | AID 887, 2007 | Potency, µM (top dose mostly 57.1 µM), inactives show top-dose activity change, negative = inhibition, hits mostly inhibitors | Polyunsaturated fatty acid lipoxygenase ALOX15 (Homo sapiens), P16050; note: % is set by controls: 0 for no effect and ±100 for the full control effect; nearly all actives have a fitted effect of over 55% in size
Target sequence (P16050 whole entry, looked up): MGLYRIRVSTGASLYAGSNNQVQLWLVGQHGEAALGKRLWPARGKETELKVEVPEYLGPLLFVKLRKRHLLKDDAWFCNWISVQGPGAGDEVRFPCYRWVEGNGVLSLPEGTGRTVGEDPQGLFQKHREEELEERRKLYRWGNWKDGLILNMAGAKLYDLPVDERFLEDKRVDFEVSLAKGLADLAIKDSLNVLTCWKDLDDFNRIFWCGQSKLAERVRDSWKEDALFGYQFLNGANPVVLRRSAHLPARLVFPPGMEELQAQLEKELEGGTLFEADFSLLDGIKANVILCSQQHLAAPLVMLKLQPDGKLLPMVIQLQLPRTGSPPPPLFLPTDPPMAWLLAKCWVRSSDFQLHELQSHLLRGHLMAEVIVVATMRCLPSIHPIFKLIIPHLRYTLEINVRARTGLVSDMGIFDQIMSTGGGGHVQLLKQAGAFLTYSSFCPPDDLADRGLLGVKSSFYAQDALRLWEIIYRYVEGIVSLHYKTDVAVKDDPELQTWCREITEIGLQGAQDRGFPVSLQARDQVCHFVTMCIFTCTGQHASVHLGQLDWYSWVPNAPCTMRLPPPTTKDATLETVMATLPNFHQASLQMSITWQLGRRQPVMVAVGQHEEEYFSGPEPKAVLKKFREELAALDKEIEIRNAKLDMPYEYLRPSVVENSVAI
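40 nM 15hLO-1 + cpd, 15 min RT; start w/ 50 uM AA (final), 6 min RT; stop/detect w/ 200 uM XO + 300 uM Fe(II) in 50 mM H2SO4, 30 min; A573/A405. Buffer 25 mM Hepes pH 7.5, 0.01% Triton X-100. No-enzyme wells as negative control.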
Tau filament bind: qHTS Assay for Tau Filament Binding; Microtubule-associated protein tau (Homo sapiens), P10636; 2% of 71,000 active; Potency, µM (titrated, usually from 57.1 µM), for inactives: top-dose activity change, negative = inhibition; recombinant tau filaments, thioflavin S fluorescence, 15 h; filaments grown with octadecylsulfate alongside compound;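 note: % is set by controls: 0 for no effect and ±100 for the full control effect; actives lower thioflavin S fluorescence by blocking filaments or displacing dye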
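His-tagged recombinant human tau (exons 2, 3, 10; 1 uM final) fibrillized with 30 uM sodium octadecylsulfate, 15 h at 37 C, in pH 7.4 HEPES buffer with 10 uM thioflavine S and 5 mM DTT. Reduced ThS fluorescence (450/510 nm) marks activity.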
Casp1 inh: qHTS Assay for Allosteric/Competitive Inhibitors of Caspase-1 | P29466 | Caspase-1 enzyme, Ac-WEHD-AFC fluorogenic rate | Potency, µM (doses to about 57.5 µM), for the others: at the highest dose activity change, negative = inhibition, most hits filed as inhibitors | 0.03% of 75,000 active | AID 900, 2007;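 note: plate controls were vehicle for no effect and no substrate for full effect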
ERK AVP block: qHTS Assay for Inhibitors of the ERK Signaling Pathway using a Homogeneous Screening Assay. Potency, µM (series often up to 57.5 µM), without a hit: at the top dose activity, negative = inhibition, hits mostly inhibitors. HEK293-V1b, vasopressin-stimulated pERK AlphaScreen. 0.99% of 72,000 active; note: % is set by controls: 0 for no effect and ±100 for the full control effect; nearly all actives have a fitted effect of over 55% in size
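Overnight-seeded V1b-HEK293 cells in 1% FBS got compound, then vasopressin (25 nM final, 5 min, 37C), then lysis buffer. AlphaScreen detection of phospho-ERK; activity normalized to basal and full-stimulation controls.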
Numbers without * were called inactive; u = inconclusive; x = no result given; ! = repeats disagree; [ ] = another dose, or the depositor's remark. The list is not random: actives were taken first. Their share in the collection is about 3.9%. Unless noted, calls come from the whole dose curve; as a rule, active = well fitted curve in the direction sought with a large enough effect; inconclusive = small, poorly fitted or top-dose-only effect, or another doubt; inactive = no such curve, though single readings can be large; an effect the other way counts as inactive or inconclusive. Potency is the fitted concentration of half-maximal effect.

SMILES | Caspase-7 inhib | 15-hLO inh | Tau filament bind | Casp1 inh | ERK AVP block
CCCCCCC(=O)O | 1% | -2% | 0% | -3% | 24%
CCOC(=O)C1CCCN(C(=O)c2cnn3c(C(F)(F)F)cc(-c4ccccc4)nc23)C1 (configuration not stated) | -19% | -4% | 13µM* | -11% | 4%
COc1ccccc1NC(=O)C1(C)Cc2ccccc2C(=O)O1 (configuration not stated) | 2% | 12% | 2% | -5% | 28%
Cc1ccc(-c2nnc3sc(-c4ccncc4)nn23)cc1 | -8% | 0% | 25µM* | -4% | u
CCCN(CCC)C[C@@H]1CCCCN1CCNC(=O)N1c2ccccc2C(=O)Nc2cccnc21 | -1% | u | 40µM* | -1% | 8%
NNC(=O)[C@@H](O)[C@H](O)C(=O)NN | -1%[11.5 µM] | 11%[11.4 µM] | 5%[11.4 µM] | 1%[11.5 µM] | 9%[11.5 µM]
O=C(O)/C=C\C(=O)Nc1cccc2c1-c1ccccc1C2=O | 2%[11.5 µM] | -6%[11.4 µM] | -2%[11.4 µM] | 8%[11.5 µM] | -25%[11.5 µM]
O=C(Nc1ccccc1)N1CC=C(c2ccccc2)CC1 | -4% | 25µM* | u | -1% | -16%
Cc1ccc(-c2nc3ccccc3[nH]2)s1 | -8% | -13% | 13µM* | -8% | -24%
COC(=O)CSc1nc2c(c(=O)n(C)c(=O)n2C)n1CCCc1ccccc1 | 0% | -4% | -18% | 3% | -2%
CCCCCSc1nnc2c(n1)OC(C)N(C(C)=O)c1ccccc1-2 (configuration not stated) | u | u | 25µM* | u | -7%
Cn1nc(-c2ccc(OCC(=O)Nc3cccnc3)cc2)c2ccccc2c1=O | 0% | -3% | 5% | -1% | 32µM*
CCN(CC)CCNC(=O)c1ccc(Cc2nc3ccccc3[nH]2)cc1 | 2% | 2% | x | -4% | x
Cc1nc2c(c(=O)n1CCC1=CCCCC1)c1nc3ccccc3nc1n2/N=C/c1ccco1 | -16% | -2% | 2µM* | -13% | -19%
N=c1c(C(=O)NC2CCCC2)cc2c(=O)n3ccccc3nc2n1CCN1CCOCC1 | -1%[0.00368 µM] | -7% | -2% | x | 1%
N#Cc1cccc(-c2cc(NCc3ccccc3)ncn2)c1 | -4% | 8% | 11% | -3% | 20µM*
O=C(NCc1ccco1)c1nc2nc(-c3cccs3)cc(C(F)(F)F)n2n1 | u | -14% | 25µM* | x | -7%
CN(C)c1ccc(-c2cncnc2NCCN2CCOCC2)cc1 | -8% | u | -26% | -5% | -4%
CCOc1ccc(NCc2nnc(SCC(=O)Nc3cc(C)on3)n2-c2ccc(OC)cc2)cc1 | -2% | -11% | 16µM* | -5% | 17%
COc1cc(C2SCCCCCCCCCCSC(c3ccc(O)c(OC)c3)SCCCCCCCCCCS2)ccc1O (configuration not stated) | -1%[11.5 µM] | -4%[11.4 µM] | 3%[11.4 µM] | 0%[11.5 µM] | 4%[11.5 µM]
COc1ccccc1CCn1c(=O)c(-c2ccc(F)cc2)nc2cncnc21 | -3% | -24% | -9% | -4% | u
CCCCCCCC/C=C\CCCCCCCC(=O)NCCc1ccc(O)c(O)c1 | -3% | 4µM* | -9% | 0% | u
CCN1CCCC1Cn1c(-c2ccccc2)nc2c(NC3CCCCC3)nc(C)nc21 (configuration not stated) | -1% | -8% | 46% | 1% | -30%
Cc1[nH]c2ccccc2c1Cc1nnc(SCC(=O)NCc2ccco2)o1 | u | 13µM* | 79% | x | u
COc1ccc(-n2c(=O)c(-c3cc(F)cc(F)c3)nc3cnc(N(C)C)nc32)cc1 | u | -23% | 0% | u | -6%
SMILES | Caspase-7 inhib | 15-hLO inh | Tau filament bind | Casp1 inh | ERK AVP block
COc1ccc(C(=O)N2CCC[C@@]3(CCN(c4cccc(-c5ccccc5)c4)C3)C2)cc1 | -3% | 25µM* | 4% | 0% | -9%
COc1cc(NC(=O)c2ccccc2)c(OC)cc1NC(C)=O | 1% | 4% | -17% | 1% | -6%
CCCC/C=C/C(NC(=O)c1ccco1)c1ccccc1 (configuration not stated) | -9% | x | -12% | 0% | 11%
CC(=O)N(O)[C@@H]1c2cc(C#N)ccc2OC(C)(C)[C@H]1O | 0% | 4% | x | -2% | -4%
COc1ccc(-c2n[nH]c(C)c2-c2ccc(Cl)cc2)c(O)c1OC | -2% | -21% | 38% | -4% | 25µM*
CCOc1ccc(-c2nc(=S)[nH][nH]2)cc1 | 1% | 25µM* | 13% | 0% | 12%
CN=C1N[C@H](c2ccccc2)N(c2ccccc2)S1 | -1% | 0.79µM* | u | -3% | -22%
COc1cc(C2CC(=O)c3c([nH]c(C(=O)OCCOC(C)C)c3C)C2)cc(OC)c1OC (configuration not stated) | 0% | -4% | 14% | 1% | 4µM*
c1cc2c3c(c1)ccc1cccc(c13)C2 | -2% | -10% | 16% | -3% | 13%
CCc1ccccc1 | 0% | -3% | 2% | -2% | -5%
O=c1c(-c2ccc(F)cc2)nc2cnc(N3CCOCC3)nc2n1Cc1ccc(F)cc1 | u | -3% | -1% | x | -24%
CCn1c(Cc2ccccc2)nnc1SCC(=O)Nc1nc2ccccc2s1 | -3% | 25µM* | 7% | 0% | -9%
CCOC(=O)c1[nH]c2c(c1C)C(=O)CC(c1ccc(OC)c(OC)c1)C2 (configuration not stated) | 1% | -10% | 4% | 2% | 18%
COc1ccc(OC)c(Nc2nc(-c3sc(N)nc3C)cs2)c1 | -2% | -2% | 10µM* | -3% | 9%
Nc1cc(-c2cccc(F)c2)nn1S(=O)(=O)c1cccc2nsnc12 | -5% | -17% | 16µM* | -4% | -22%
Cc1nc2nc(-c3ccco3)[nH]n2c(=O)c1Cc1ccccc1 | -23% | 16µM* | 91% | u | -2%
CN(C)c1ccc(NC(=O)Cn2ncn3c(cc4ccccc43)c2=O)cc1 | 0% | u | 13µM* | 1% | -15%
COc1ncc2nc(-c3cc(F)cc(F)c3)c(=O)n(CCC#N)c2n1 | -5% | -1% | u | -1% | -31%
O[C@@H]([C@H](O)[C@@H](O)CBr)[C@@H](O)CBr | 1% | -7% | 10% | 1% | 13%
COc1ccc(Cn2c(-c3ccco3)nc3oc4cc(OC)ccc4c(=O)c3c2=O)cc1 | -9% | -1% | 10µM* | 0% | -15%

Bioassay records deposited in PubChem by National Center for Advancing Translational Sciences (NCATS).
